Dicer processing: inhibitors of human Dicer processing of pre-microRNA | Q9UPY3 | cat-ELCCA pre-miR-21 Dicer processing, chemiluminescence; active compounds read high | z-score at 25 µM | 6% of 47,000 active | AID 1347074; in the data active means z-score above about 3, passing the limit was not always enough;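 further: plate controls were vehicle for no effect and no enzyme for full effect; higher signal means more uncleaved substrate so more Dicer inhibition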
Target sequence (Q9UPY3 whole entry, looked up): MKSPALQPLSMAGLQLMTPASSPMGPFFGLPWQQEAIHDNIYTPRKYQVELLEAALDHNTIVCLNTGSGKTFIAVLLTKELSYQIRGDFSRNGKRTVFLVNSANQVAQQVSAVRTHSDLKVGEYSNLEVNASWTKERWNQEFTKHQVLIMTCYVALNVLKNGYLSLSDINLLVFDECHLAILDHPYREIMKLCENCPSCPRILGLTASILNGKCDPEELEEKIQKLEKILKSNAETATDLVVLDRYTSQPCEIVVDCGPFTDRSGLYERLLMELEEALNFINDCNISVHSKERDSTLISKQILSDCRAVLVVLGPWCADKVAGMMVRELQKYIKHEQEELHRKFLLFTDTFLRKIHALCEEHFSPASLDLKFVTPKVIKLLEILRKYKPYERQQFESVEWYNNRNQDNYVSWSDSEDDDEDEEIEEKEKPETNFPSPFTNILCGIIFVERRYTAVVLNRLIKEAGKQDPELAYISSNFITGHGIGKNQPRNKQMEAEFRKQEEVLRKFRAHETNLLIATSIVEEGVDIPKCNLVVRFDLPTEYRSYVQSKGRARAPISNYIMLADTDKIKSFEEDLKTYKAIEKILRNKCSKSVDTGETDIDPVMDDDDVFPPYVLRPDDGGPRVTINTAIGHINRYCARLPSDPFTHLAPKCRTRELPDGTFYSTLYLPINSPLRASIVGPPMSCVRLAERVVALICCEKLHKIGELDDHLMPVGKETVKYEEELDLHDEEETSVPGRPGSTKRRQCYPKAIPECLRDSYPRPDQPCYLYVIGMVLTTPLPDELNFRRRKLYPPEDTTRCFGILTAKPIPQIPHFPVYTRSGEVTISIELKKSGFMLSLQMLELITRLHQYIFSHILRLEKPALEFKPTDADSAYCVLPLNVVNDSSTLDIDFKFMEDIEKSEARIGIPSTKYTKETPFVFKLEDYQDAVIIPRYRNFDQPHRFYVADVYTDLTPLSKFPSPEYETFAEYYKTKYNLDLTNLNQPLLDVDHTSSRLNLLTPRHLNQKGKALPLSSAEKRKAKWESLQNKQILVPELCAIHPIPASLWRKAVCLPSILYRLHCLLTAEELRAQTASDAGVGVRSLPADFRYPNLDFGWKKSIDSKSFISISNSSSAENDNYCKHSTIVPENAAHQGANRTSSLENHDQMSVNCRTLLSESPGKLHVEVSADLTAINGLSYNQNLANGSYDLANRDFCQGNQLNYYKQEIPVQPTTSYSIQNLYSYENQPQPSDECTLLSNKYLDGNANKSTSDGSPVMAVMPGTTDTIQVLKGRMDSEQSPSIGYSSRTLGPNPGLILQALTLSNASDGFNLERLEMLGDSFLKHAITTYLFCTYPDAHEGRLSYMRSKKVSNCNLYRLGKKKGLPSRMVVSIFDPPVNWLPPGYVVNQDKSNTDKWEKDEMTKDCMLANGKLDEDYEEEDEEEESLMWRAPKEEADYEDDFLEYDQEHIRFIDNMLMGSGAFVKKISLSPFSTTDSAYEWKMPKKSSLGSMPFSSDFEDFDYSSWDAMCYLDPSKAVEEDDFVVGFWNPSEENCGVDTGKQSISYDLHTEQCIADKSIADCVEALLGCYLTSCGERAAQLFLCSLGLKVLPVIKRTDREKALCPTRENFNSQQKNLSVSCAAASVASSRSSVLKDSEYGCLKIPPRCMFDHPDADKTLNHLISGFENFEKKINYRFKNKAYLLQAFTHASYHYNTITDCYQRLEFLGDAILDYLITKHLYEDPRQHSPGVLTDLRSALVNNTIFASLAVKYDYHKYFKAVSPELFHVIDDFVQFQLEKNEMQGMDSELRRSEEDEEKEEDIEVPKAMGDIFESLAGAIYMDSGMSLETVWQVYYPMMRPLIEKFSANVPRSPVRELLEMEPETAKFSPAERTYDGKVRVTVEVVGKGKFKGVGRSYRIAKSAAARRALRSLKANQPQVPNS
The depositor's hits bear a star. The full list was thinned out, with hits kept by preference.

SMILES	Dicer processing
Cc1cc(C)c2ccc(NC(=O)c3ccc(C(F)(F)F)cc3)nc2n1	0.2
CC(Oc1ccc(Cl)cc1Cl)c1n[nH]c(=S)n1-c1ccccc1 (stereo not drawn)	1.4
COc1ccc(OCCSc2nc3ccccc3n2CC(=O)O)cc1	0.55
Cc1ccc(-c2nc(NCCCN3CCOCC3)c3ccccc3n2)cc1	-0.32
C=CCn1c(SCc2n[nH]c(=S)n2C)nnc1-c1ccccc1	-0.49
Cc1cc(O)c(C(C)C)cc1NS(=O)(=O)c1ccccc1	4.17*
Cc1cc(S(=O)(=O)O/N=C(\N)CS(=O)(=O)c2ccccc2)c(Cl)cc1Cl	-0.25
N#Cc1c(F)cccc1Sc1ccc(Cl)cc1	0.11
O=C1CC(c2cccc(Br)c2)Nc2ccc3ccccc3c21 (stereo not drawn)	3.42*
Nc1cc(Cl)ccc1NC(=O)c1ccccc1N	-3.37
CCCCOC(=O)C1=C(C)NC2=C(C(=O)CC(C)(C)C2)C1c1cccc(Br)c1 (stereo not drawn)	-0.23
CC(C)(C)S(=O)(=O)/C(C#N)=C/NN1CCCCC1	0.08
COC(=O)c1c(C)oc2ccc(O)cc12	1.53
O=C1CC(c2cccc(Cl)c2)Cc2nc(NCc3ccco3)ncc21 (stereo not drawn)	2.31
CCOC(=O)C1=C(Nc2ccc(OC(=O)Nc3ccccc3)cc2)C(=O)N(C(C)(C)C)C1	1.38
COc1ccc(OC)c(NS(=O)(=O)c2ccc(Br)cc2)c1	6.13
COc1ccccc1-n1cnc2cc(NCc3ccncc3)ccc21	5.31*
CCCCC(=O)N(c1ccc2oc(=O)sc2c1)S(=O)(=O)c1ccc(OC)cc1	2.41
COC(=O)c1cc(S(=O)(=O)N2CCN(C(c3ccccc3)c3ccccc3)CC2)oc1C	-0.26
CCOC(=O)c1c(C)oc2ccc(OC)cc12	2.23
CNC(=S)N/N=C(/N)c1ccccn1	4.35*
CC1=C(C(=O)OCC2CCCO2)C(c2ccccc2OCc2ccccc2)C2=C(CCCC2=O)N1 (stereo not drawn)	3.57*
O=C1c2oc3ccc(F)cc3c(=O)c2C(c2ccccc2F)N1Cc1ccc2c(c1)OCO2 (stereo not drawn)	-0.09
Cn1nccc1NC(=S)Nc1ccc(Cl)cc1	4.01*
Cc1ccc2c(c1)C(O)(CC(=O)c1ccc3c(c1)CCCC3)C(=O)N2 (stereo not drawn)	0.02
SMILES	Dicer processing
O=C(CC1SC(=Nc2ccccc2)NC1=O)NCc1ccccc1 (stereo not drawn)	-0.3
CCOC(=O)C(C)Oc1ccc2c(C)cc(=O)oc2c1 (stereo not drawn)	1.31
Cc1nc2nc(C(F)(F)F)[nH]n2c(=O)c1Cc1ccc(Cl)cc1	-0.97
O=C(NCc1csc2ccccc12)C1CC1	1.8
COc1ccccc1NC(=O)CSC1=NCCS1	4.2*
Cc1nc(-c2ccc(C)c(C)c2)c(CC(=O)O)s1	2.34
COc1ccc(-n2nnnc2/C(=C/N(C)C)C(=O)c2ccc(Cl)cc2)cc1	-0.33
COc1ccc(C2c3c(oc4cc(C)c(C)cc4c3=O)C(=O)N2c2ccccn2)cc1 (stereo not drawn)	-0.09
CC(C)(C)NC1=C(C#N)C(=O)NC(c2ccccc2O)S1 (stereo not drawn)	3.86*
O=C(NC1CCN(S(=O)(=O)c2cc(C(F)(F)F)cc(C(F)(F)F)c2)CC1)C1CCCCC1	-0.21
COc1ccc(C2CC(=O)C3=C(C2)Nc2ccccc2NC3c2ccc(O)cc2)cc1 (stereo not drawn)	0.33
CN(C)c1ccc(/C=C/c2noc(-c3ccccc3O)n2)cc1	5.85*
CNC(=S)N/N=C/c1ccccc1Cl	-0.61
CSc1ccc(/C=C2\C(=O)N(C)N=C2C)s1	0.21
COc1cc2c(cc1OC)C(c1ccccc1N)=NCC2	-2.89
O=[N+]([O-])c1ccc(Oc2ccc(Oc3ccc([N+](=O)[O-])cn3)c(-c3ccccc3)c2)nc1	-0.69
CC1=C(C(=O)Nc2ccc(Br)cn2)C(c2ccc(C)cc2)C2=C(CC(C)(C)CC2=O)N1 (stereo not drawn)	-0.43
O=C(O)c1cccnc1C(=O)N1CCc2c([nH]c3ccccc23)C1C(F)(F)F (stereo not drawn)	0.23
Cc1ccc2oc(=O)n(CCCOc3ccc(Br)cc3)c2c1	3.16*
Clc1ccc(/C=N\Nc2nc3ccccc3nc2/C=C/c2cccs2)cc1	2.05
COc1cc(S(=O)(=O)Nc2cccnc2)ccc1Br	-0.61
CCOC(=O)c1cnn(-c2nc(-c3ccc(C#N)cc3)cs2)c1C(F)(F)F	0.28
CCCCn1cnc2c(sc3nc4c(cc32)COC(C)(C)C4)c1=O	-0.45
CC(C)c1c(O)nc(SCCN2CCOCC2)[nH]c1=O	-0.1
O=C(Nc1ccc(Br)cc1C(F)(F)F)C(F)(F)F	-1.06
SMILES	Dicer processing
CCCS(=O)(=O)C/C(N)=N/OC(=O)c1ccc(Cl)cc1	-0.54
CCc1sc(C2C(C(=O)OC)=C(C)NC3=C2C(=O)CC(C)(C)C3)cc1Br (stereo not drawn)	-0.2
CCc1ccc(NCN2C(=O)c3ccccc3C2=O)cc1	2.66
O=C(CSc1nc2ccccc2nc1N1CCOCC1)N1CCN(C2CCCCC2)CC1	1.99
N#C/C(=N\OC(=O)c1ccc(Cl)cc1)S(=O)(=O)c1ccc(Cl)cc1	-3.76
O=S(=O)(Nc1ccc(OCc2ccccc2)cc1)c1ccc2c(c1)OCCO2	3.36*
O=C(NC1CCSC1=O)c1cccc(C(=O)NC2CCSC2=O)c1 (stereo not drawn)	3.02*
O=C(Nc1ccccc1)c1cc2ccccc2o1	0.54
FC(F)(F)c1ccc(-c2nnc3ccc(NC4CC4)nn23)cc1	0.27
CCc1ccc(C2C(C(=O)OCC3CCCO3)=C(C)NC3=C2C(=O)CCC3)cc1 (stereo not drawn)	-0.06
O=C(N/N=C/c1cccc2ccccc12)N/N=C/c1cccc2ccccc12	0.7
CC1=C(C(=O)Nc2cccc(C)n2)C(c2cccc(Br)c2)C2=C(CC(C)(C)CC2=O)N1 (stereo not drawn)	4.8*
CCOC(=O)C1=C(C)NC2=C(C(=O)CC(C)(C)C2)C1c1cccc(F)c1 (stereo not drawn)	-0.62
Cc1nc2ccccc2c(C(=O)O)c1C(=O)O	-1.61
CC(=O)Oc1ccc(-c2nc3ccc(C(=O)O)cc3s2)cc1	0.17
CCOC(=O)c1c(N)n(-c2ccc(C)cc2)c2nc3ccccc3nc12	-0.27
COC(=O)C1=C(C)NC2=C(C(=O)CC(c3ccc(OC)cc3)C2)C1c1ccc(OC)cc1 (stereo not drawn)	-1.47
CC(C)Oc1ccccc1-c1nc(SCC(=O)c2ccccc2)n[nH]1	-1.08
COc1ccc(/C=C/c2nc3ccccc3n(C)c2=O)cc1OC	2.55
S=c1[nH]nc(CSCc2cccc3ccccc23)n1C1CCCCC1	3.59*
Cc1cc(Cl)ccc1NCN1C(=O)CCC1=O	5.24*
Cc1ccc2cc(-c3noc(C(C)C)n3)c(=O)[nH]c2c1	-1.6
CN(CCO)c1nc2cc(Cl)ccc2s1	-0.17
